Experimental data from the supplement of paper PMC11001985.

Compound: C#CCNC(=O)CCSSCCC(=O)NCCc1ccc(C=O)c(C=O)c1
Assay: lysine labeling ratio R10:1 (500 µM / 50 µM probe), SILAC-ABPP in living cells; higher = lower intrinsic lysine reactivity toward the probe, active = 2 or less
Conditions: HeLa; probe concentrations 500 vs 50 µM
How it was run: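 R, given per lysine, is the filtered median high-probe/low-probe MS1 peptide ratio, with the median then taken across forward and reverse replicates. Cells were living SILAC light and heavy HeLa cells in PBS at room temperature, labelled with 50 µM or 500 µM of an alkyne-tagged, disulfide-linked lysine probe. The ceiling applied is 20.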

Chain of UniProt P21333 (P21333 whole entry): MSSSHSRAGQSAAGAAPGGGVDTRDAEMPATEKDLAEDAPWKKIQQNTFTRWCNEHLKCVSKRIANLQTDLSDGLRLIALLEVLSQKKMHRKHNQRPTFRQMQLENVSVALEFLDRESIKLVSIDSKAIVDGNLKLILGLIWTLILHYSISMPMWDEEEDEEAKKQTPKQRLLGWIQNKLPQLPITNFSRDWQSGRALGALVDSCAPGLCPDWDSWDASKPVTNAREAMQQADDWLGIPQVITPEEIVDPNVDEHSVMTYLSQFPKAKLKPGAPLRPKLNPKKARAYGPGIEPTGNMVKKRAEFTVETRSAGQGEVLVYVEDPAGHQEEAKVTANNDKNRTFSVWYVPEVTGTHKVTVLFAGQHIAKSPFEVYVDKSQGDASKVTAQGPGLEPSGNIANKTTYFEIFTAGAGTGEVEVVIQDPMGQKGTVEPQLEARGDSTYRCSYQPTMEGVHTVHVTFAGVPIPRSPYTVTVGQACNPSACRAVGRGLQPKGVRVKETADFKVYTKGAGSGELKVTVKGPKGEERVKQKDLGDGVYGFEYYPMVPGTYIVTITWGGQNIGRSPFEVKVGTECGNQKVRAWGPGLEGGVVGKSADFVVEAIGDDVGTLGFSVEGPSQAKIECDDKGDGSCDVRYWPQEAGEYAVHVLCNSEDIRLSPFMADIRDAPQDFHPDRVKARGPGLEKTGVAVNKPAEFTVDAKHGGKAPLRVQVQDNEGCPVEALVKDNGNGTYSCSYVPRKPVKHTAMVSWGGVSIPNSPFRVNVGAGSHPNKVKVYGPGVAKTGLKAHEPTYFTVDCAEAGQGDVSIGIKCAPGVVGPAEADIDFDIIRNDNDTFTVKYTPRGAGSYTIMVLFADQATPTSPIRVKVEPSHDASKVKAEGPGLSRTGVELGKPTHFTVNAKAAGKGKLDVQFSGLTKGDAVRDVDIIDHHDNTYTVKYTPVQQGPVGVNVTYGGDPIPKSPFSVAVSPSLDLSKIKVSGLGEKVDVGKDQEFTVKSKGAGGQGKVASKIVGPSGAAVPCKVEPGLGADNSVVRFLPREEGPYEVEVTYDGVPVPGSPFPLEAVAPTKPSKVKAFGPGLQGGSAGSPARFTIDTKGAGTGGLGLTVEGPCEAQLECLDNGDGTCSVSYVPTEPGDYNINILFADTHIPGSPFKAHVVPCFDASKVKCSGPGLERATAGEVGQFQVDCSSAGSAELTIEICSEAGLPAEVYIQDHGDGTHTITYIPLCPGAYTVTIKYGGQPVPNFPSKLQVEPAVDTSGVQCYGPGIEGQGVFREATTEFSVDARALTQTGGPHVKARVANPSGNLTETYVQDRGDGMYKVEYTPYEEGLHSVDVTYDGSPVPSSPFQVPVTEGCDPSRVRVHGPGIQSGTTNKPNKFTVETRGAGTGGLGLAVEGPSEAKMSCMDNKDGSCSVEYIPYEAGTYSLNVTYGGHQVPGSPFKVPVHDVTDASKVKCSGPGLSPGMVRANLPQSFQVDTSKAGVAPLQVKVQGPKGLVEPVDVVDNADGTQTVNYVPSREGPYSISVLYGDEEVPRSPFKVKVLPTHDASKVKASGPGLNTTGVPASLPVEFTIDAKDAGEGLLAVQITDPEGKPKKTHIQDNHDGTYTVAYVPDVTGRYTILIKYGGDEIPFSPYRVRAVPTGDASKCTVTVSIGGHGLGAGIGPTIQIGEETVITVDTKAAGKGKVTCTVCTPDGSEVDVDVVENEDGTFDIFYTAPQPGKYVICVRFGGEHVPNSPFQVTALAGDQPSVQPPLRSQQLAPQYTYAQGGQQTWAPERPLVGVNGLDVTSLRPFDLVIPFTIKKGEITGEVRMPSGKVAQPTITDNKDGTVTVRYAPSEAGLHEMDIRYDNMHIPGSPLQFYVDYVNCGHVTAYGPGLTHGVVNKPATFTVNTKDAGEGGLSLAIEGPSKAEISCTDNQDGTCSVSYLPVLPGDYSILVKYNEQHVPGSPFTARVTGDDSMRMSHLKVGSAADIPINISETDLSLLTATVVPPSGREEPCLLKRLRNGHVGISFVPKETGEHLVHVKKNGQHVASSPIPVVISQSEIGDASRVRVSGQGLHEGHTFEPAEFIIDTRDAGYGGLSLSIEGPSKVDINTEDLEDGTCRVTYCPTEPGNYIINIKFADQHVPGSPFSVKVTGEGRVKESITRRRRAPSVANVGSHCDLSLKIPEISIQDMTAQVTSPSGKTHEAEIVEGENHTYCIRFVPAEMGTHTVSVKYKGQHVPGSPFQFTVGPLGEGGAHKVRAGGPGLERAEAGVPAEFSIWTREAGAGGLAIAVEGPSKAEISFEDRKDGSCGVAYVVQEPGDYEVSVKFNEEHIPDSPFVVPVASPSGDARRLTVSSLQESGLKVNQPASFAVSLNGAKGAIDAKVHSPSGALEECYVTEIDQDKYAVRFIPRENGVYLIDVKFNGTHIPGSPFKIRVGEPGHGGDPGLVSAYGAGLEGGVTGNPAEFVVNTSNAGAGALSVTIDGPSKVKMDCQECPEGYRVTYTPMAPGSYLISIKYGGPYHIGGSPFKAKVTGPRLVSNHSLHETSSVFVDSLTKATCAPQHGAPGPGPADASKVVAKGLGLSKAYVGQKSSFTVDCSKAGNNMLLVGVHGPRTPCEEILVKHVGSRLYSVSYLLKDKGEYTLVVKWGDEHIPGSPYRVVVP
Chain of UniProt P06756 (P06756 whole entry): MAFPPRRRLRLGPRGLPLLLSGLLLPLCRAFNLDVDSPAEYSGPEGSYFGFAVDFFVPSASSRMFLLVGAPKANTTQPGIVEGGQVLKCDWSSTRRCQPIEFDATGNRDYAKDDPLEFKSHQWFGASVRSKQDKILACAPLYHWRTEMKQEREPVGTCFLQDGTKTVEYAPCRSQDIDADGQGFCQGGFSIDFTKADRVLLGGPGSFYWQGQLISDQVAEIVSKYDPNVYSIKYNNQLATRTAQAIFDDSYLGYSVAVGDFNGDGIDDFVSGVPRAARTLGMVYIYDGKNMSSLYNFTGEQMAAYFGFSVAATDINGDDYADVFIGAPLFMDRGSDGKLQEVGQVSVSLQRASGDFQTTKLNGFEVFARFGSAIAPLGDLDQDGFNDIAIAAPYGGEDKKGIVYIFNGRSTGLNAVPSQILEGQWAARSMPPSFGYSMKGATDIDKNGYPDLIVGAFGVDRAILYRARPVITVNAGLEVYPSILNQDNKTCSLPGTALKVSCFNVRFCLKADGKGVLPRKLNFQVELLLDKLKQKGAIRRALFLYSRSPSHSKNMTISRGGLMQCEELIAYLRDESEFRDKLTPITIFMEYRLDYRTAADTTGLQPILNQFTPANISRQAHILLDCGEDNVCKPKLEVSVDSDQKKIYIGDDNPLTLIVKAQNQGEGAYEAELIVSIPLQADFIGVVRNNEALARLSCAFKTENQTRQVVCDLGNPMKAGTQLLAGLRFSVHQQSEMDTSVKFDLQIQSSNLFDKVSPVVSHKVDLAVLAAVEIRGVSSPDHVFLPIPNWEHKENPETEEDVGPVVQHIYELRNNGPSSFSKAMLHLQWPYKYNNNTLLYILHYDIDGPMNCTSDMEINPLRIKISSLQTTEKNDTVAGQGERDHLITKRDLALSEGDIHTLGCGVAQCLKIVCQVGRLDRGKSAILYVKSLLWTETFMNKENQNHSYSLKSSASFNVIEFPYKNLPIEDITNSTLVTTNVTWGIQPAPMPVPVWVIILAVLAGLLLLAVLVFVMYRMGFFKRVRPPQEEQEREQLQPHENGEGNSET
Chain of UniProt P23284 (P23284 whole entry): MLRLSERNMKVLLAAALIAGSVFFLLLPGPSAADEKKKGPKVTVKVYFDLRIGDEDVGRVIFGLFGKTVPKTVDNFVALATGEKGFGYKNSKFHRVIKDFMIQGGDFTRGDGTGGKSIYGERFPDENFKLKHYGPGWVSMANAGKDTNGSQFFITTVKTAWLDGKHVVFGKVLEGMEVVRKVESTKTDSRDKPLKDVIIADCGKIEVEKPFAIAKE
Chain of UniProt P16949 (P16949 whole entry): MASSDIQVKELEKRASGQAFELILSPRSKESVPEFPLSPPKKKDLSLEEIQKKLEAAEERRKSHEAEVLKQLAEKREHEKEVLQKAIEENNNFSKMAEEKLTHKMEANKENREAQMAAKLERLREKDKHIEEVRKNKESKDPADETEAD
Chain of UniProt Q9H7Z7 (Q9H7Z7 whole entry): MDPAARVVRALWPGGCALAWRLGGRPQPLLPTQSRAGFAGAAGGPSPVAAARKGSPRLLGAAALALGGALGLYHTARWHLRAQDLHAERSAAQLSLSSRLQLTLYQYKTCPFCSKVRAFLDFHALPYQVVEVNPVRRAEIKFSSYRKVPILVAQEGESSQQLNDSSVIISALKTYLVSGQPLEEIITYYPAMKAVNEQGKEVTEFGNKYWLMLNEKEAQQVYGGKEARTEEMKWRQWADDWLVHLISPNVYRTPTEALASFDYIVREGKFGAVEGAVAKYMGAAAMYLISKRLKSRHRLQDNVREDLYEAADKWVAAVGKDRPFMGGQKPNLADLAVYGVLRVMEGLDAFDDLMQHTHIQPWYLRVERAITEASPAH
Chain of UniProt P10809 (P10809 whole entry): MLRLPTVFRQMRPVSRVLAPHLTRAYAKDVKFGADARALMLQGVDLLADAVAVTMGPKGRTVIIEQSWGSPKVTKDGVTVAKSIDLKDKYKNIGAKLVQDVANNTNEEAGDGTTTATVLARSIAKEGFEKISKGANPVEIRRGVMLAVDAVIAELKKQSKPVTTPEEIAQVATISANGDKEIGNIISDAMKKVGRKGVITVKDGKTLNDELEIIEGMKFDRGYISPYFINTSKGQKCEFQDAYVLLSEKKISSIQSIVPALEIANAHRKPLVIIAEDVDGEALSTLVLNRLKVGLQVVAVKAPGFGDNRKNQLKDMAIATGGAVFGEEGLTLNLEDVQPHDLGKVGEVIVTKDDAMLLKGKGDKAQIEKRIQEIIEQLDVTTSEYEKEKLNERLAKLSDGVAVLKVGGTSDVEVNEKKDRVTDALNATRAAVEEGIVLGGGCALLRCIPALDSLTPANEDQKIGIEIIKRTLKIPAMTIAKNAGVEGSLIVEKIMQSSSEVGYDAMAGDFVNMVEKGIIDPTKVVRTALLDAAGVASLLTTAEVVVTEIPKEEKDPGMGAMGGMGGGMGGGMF

Lysine labeling ratio R10:1, inactive:
HEXB (lysine site: K517) (UniProt P07686) 2.41
FH (lysine site: K66) (UniProt P07954) 2.79
HSPD1 (lysine site: K369) (UniProt P10809) 2.45
RER1 (lysine site: K181) (UniProt O15258) 7.46
SERBP1 (lysine site: K122) (UniProt Q8NC51) 11.8
UniProt Q15149 (lysine site: K3685) 6.03
UniProt Q15149 (lysine site: K2078) 2.58
L1CAM (lysine site: K531) (UniProt P32004) 7.51
PLS3 (lysine site: K91) (UniProt P13797) 2.1
PLXNA2 (lysine site: K820) (UniProt O75051) 5.38
FAS (lysine site: K94) (UniProt P25445) 2.69
CCT5 (lysine site: K514) (UniProt P48643) 2.42
LMAN1 (lysine site: K407) (UniProt P49257) 3.11
CLTB (lysine site: K122) (UniProt P09497) 2.57
UniProt Q14964 (lysine site: K63) 2.17
PRDX6 (lysine site: K63) (UniProt P30041) 2.85
ROBO1 (lysine site: K237) (UniProt Q9Y6N7) 3.22
MSN (lysine site: K400) (UniProt P26038) 3.75
FLNA (lysine site: K2417) (UniProt P21333) 4.07
MYH9 (lysine site: K1775) (UniProt P35579) 3.47
ITGAV (lysine site: K718) (UniProt P06756) 2.95
RPL3 (lysine site: K373) (UniProt P39023) 2.31
HNRNPA1 (lysine site: K8) (UniProt P09651) 4.27

Lysine labeling ratio R10:1, active:
FLNA (lysine site: K704) (UniProt P21333) 1.61
IL17RA (lysine site: K274) (UniProt Q96F46) 0.998
SPTAN1 (lysine site: K250) (UniProt Q13813) 1.09
SCAMP3 (lysine site: K102) (UniProt O14828) 1.06
ITGAV (lysine site: K533) (UniProt P06756) 1.58
ACTN1 (lysine site: K741) (UniProt P12814) 1.15
UniProt P26639 (lysine site: K712) 1.83
CAPZB (lysine site: K57) (UniProt P47756) 1.35
FN1 (lysine site: K149) (UniProt P02751) 1.99
STMN1 (lysine site: K119) (UniProt P16949) 1.62
UniProt Q9Y653 (lysine site: K49) 1.54
UniProt Q96TA1 (lysine site: K430) 1.69
SPTAN1 (lysine site: K1838) (UniProt Q13813) 0.73
UniProt P05186 (lysine site: K346) 0.557
PPIB (lysine site: K98) (UniProt P23284) 1.78
PTGES2 (lysine site: K225) (UniProt Q9H7Z7) 1.93
UniProt P62899 (lysine site: K31) 1.97
